Pf growth 48h: inhibits P. falciparum growth in the first generation, 48 h; P. falciparum luciferase growth in erythrocytes, 48 h; Potency, µM (top dose mostly 28.7 µM), usual class: inhibitors; 5.9% of 310,000 active
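Luciferase-expressing P. falciparum in infected erythrocytes (2% hematocrit, 0.1% parasitemia final) in RPMI 1640/0.5% Albumax were exposed to compound for 48 hours at 37 C, 5% CO2; growth read as luminescence.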
CHX counter: counter-screen for Shiga toxin inhibitors: cycloheximide protein synthesis inhibition; cell reporter, cycloheximide protein synthesis inhibition counterscreen; max response, %; 12% of 300,000 active; AID 2314; in the data active = max response mostly above about 13%, no sharp cut-off; inactive = mostly below about 14%; also: read at 38.3 µM for the half of the compounds with a filed dose
NS1 inh: inhibitors of influenza NS1 protein function; Potency, µM (highest dose often 46.1 µM); 0.4% of 270,000 active; calls by dose curve; also: actives are rising curves; nearly all actives have a fitted effect of over 50% in size
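Read-out: OD600 growth recovery of NS1-expressing budding yeast. Cells grown overnight at 30C in -URA glucose medium, washed, resuspended and diluted 1:100 in 2% galactose assay medium, pH 6.0. Same strain lacking NS1 served as positive control.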
SARS PLP yeast: SARS-CoV PLP inhibition in yeast; S. cerevisiae expressing SARS-CoV PLpro, growth rescue; Potency, µM (doses to about 32.9 µM), usual class: activators; 0.19% of 330,000 active; AID 485353; calls by dose curve; also: nearly all actives have a fitted effect of over 55% in size
Pf growth 96h: inhibits malaria parasite growth, 96 h; 6.9% of 320,000 active; P. falciparum luciferase reporter growth, 96 h; Potency, µM (series often up to 28.7 µM), usual class: inhibitors
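Delayed-death screen, second-generation endpoint: infected erythrocytes, 2% hematocrit, 0.05% parasitemia final; 96 hours at 37 C, 5% CO2; luciferase detection reagent; luminescence decrease equals reduced growth.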
Shiga inhibitor: inhibitors of Shiga toxin in Vero cells. 9.2% of 290,000 active. AID 2315. inhibition, % at 38.7 µM. Vero cells, Shiga toxin protein synthesis inhibition reporter; in the data active = inhibition mostly above about 28%, no sharp cut-off; inactive = mostly below about 43%
Large screens that a line does not name were inactive. A selection: hits, their analogues and other compounds. The true share with any hit is near 21%. Unless noted, calls follow the shape of the dose curve; as a rule, active = well fitted inhibition curve with a large enough effect; inconclusive = small, poorly fitted or top-dose-only effect, or another doubt; inactive = no such curve, though single readings can be large or run the other way.

COc1ccc(Cc2noc(CN(C)CCc3ccccc3)n2)cc1OC	Pf growth 48h inconclusive, Pf growth 96h inconclusive
Cc1ccccc1OCCCC(=O)Nc1nncs1	none
COc1ccc(C(=O)OCC(=O)NC2CCCCCC2)cc1OC	Pf growth 48h inconclusive, Pf growth 96h inconclusive (no result: CHX counter, NS1 inh, Shiga inhibitor)
O=[N+]([O-])c1ccccc1/C=C/c1ccc2ccccc2n1	CHX counter 40, Pf growth 96h inconclusive, Shiga inhibitor 48
CCC(C)(C)NC(=O)CCCSc1nc2ccccc2[nH]1	none
COc1cc(OC)cc(C(=O)NCc2ccc3[nH]c(C)cc3c2)c1	Pf growth 48h 9.3µM, Pf growth 96h 19µM (no result: NS1 inh)
Cc1ccc(Cn2cc(-c3ccccc3)nn2)cc1	CHX counter 57, Shiga inhibitor 86
COc1ccc(NC(=O)COc2coc(CN3c4ccccc4CC3C)cc2=O)cc1 (stereo not given)	Pf growth 48h inconclusive, Pf growth 96h 8.3µM (no result: CHX counter, NS1 inh, Shiga inhibitor)
O=C(COC(=O)c1ccc[nH]c1=O)NCCc1ccc(Cl)cc1Cl	CHX counter 79, Shiga inhibitor 98
CCN(CC)C(=O)CSc1nc2ncc(Cl)cc2[nH]1	Pf growth 96h inconclusive
Cc1nc(C(=O)NC2CC2)sc1C1(C)CC(c2ccccc2)=NO1 (stereo not given)	CHX counter 18
Cc1ccc(C(=O)C2CCOC(C)(C)C2)cc1 (stereo not given)	Pf growth 96h inconclusive
CCCNCc1cc(OC)c(OCc2ccccc2)cc1Br	none
CCc1ccc(CCN2CCCCC2)nc1	none (no result: Pf growth 48h, CHX counter, SARS PLP yeast, Pf growth 96h, Shiga inhibitor)
O=C1CCN(C(=O)CNC(=O)Cc2ccccc2)CC1	Pf growth 48h inconclusive (no result: NS1 inh)
O=C(NCCCn1ccnc1)C1c2ccccc2Oc2ccccc21	Pf growth 96h 10µM
Cc1nc2ccccc2nc(C)c1=NOCc1ccccc1Cl	Pf growth 48h inconclusive, CHX counter 39.4, Pf growth 96h inconclusive, Shiga inhibitor 85.5
O=C(NC1CCCC1)c1ccc(Br)o1	none (no result: Pf growth 48h)
COc1ccc(/C=N/NC(=O)CN2CCSCC2)c(OC)c1	none
COc1ccccc1NC(=S)NC(NC(=O)C(C)C)C(Cl)(Cl)Cl (stereo not given)	Pf growth 48h 7.4µM
O=C(NCc1cccnc1)/C(=C/c1ccco1)NC(=O)c1ccccc1	Pf growth 96h 12µM
CC(Sc1nnc(-c2cccs2)n1-c1ccccc1)C(=O)NCc1ccc2c(c1)OCO2 (stereo not given)	Pf growth 96h 10µM (no result: Pf growth 48h)
CC(C)N(CC#CC(O)(c1ccccc1)c1ccccc1)CCO	Pf growth 96h 2.33µM
O=C(Nc1cnn(Cc2ccc(F)cc2)c1)c1cnccn1	CHX counter 17, Pf growth 96h inconclusive
COc1ccc(N2CCCn3c2nc2c3c(=O)n(Cc3ccc(C)cc3)c(=O)n2C)c(OC)c1	Pf growth 48h 9.3µM (no result: NS1 inh)
CC1(C)CC(NC(=O)C2CCC(=O)N(Cc3ccccc3F)C2)CC(C)(C)C1 (stereo not given)	Pf growth 48h inconclusive, CHX counter 26, Shiga inhibitor 58
CCOc1ccc(NC(=S)Nc2cc(-c3ccccc3)[nH]n2)cc1	Pf growth 48h inconclusive, Pf growth 96h inconclusive
CCN(CC)CCNC(=O)CCN1N=C(c2ccccc2)CCC1=O	Pf growth 96h inconclusive
NNC(=O)c1ccc(COc2ccc3c(c2)CCC3)cc1	none
Cc1ccc(C)c(-c2csc(-c3cccnc3)n2)c1	Pf growth 48h inconclusive, CHX counter 21.2, Pf growth 96h inconclusive (no result: Shiga inhibitor)
Cc1ccccc1-n1c(SCC(=O)O)nc2sc3c(c2c1=O)CCCC3	Pf growth 96h inconclusive
Cc1ccc(N=Cc2cc(Cc3ccccc3Cl)cc([N+](=O)[O-])c2O)c(O)c1	CHX counter 31 (no result: NS1 inh)
COc1ccc(C2CC2/C(C)=N/OC(=O)c2cccs2)cc1 (stereo not given)	Pf growth 96h inconclusive (no result: Pf growth 48h)
O=C(C1=C[C@H](c2ccccc2)C[C@H](OCCCCO)O1)N1CCN(Cc2ccc3c(c2)OCO3)CC1	Pf growth 48h inconclusive, Pf growth 96h inconclusive
Cc1ccc(S(=O)(=O)NCC(=O)N(CC(=O)NCc2ccco2)Cc2ccco2)cc1	Pf growth 96h 13µM
O=C(COC(=O)/C=C/c1ccc(OC(F)F)cc1)Nc1ccc2[nH]c(=O)[nH]c2c1	none (no result: Pf growth 48h, CHX counter, NS1 inh, Pf growth 96h, Shiga inhibitor)
CC(=O)c1ccc(NC(=O)C2CCCO2)cc1 (stereo not given)	CHX counter 38.4 (no result: Shiga inhibitor)
Fc1ccccc1NC(=S)NCCc1ccccc1	CHX counter 39.0, Shiga inhibitor 59.4
O=C(COc1ccccc1Cl)Nc1nnc(S(=O)(=O)N2CCCC2)s1	none
Cc1cc(C)cc(NC(=O)CS(=O)(=O)c2ccccc2)c1	none
Cc1ccc(C(=O)NCCc2nnc3ccc(SCC(=O)Nc4c(C)cc(C)cc4C)nn23)cc1	SARS PLP yeast inconclusive
CC1CCCN(S(=O)(=O)c2cc(C(=O)NCc3ccco3)ccc2Cl)C1 (stereo not given)	none (no result: Pf growth 48h, CHX counter, NS1 inh, Pf growth 96h, Shiga inhibitor)
CCCn1c(C)cc(C(=O)COc2ccc(C)nc2[N+](=O)[O-])c1C	CHX counter 15.1, Shiga inhibitor 85.0
N#C/C(=N/Nc1ccc([N+](=O)[O-])cc1)C(=N)N1CCCCC1	CHX counter 31, Pf growth 96h inconclusive, Shiga inhibitor 104 (no result: NS1 inh)
Cc1ccccc1NC(=O)C1COc2ccccc2O1 (stereo not given)	none (no result: Shiga inhibitor)
CCc1ccc(C2=Nn3c(nnc3-c3cccs3)SC2)cc1	Pf growth 48h 2.1µM, Pf growth 96h 1.9µM
O=[N+]([O-])c1ccc(N/N=C/c2cccc(O)c2)cc1	CHX counter 53, Pf growth 96h inconclusive, Shiga inhibitor 113
CC(CN(C)Cc1nc(Cc2cccc(C(F)(F)F)c2)no1)CN1CCCC1 (stereo not given)	Pf growth 96h inconclusive
CCCC(=O)N(Cc1cc(=O)[nH]c2ccccc12)c1cccc(C)c1	Pf growth 48h 11.7µM, Pf growth 96h 8.28µM
CCN1C(=O)[C@H]2[C@@H](c3ccc(-c4ccccc4)cc3)N[C@@](CC(C)C)(C(=O)OC)[C@H]2C1=O	Pf growth 48h 8.3µM, Pf growth 96h 9.3µM (no result: CHX counter, NS1 inh, Shiga inhibitor)
O=C(Nc1ccc(S(=O)(=O)NCc2ccco2)cc1)c1ccc2ccccc2n1	Pf growth 48h inconclusive, CHX counter 89, Shiga inhibitor 51 (no result: Pf growth 96h)
Cc1nn(-c2ccc(F)cc2)c(Cl)c1/C=C(\CC(=O)O)c1nc2ccccc2s1	none
O=C(COC(=O)CC(c1ccccc1)c1ccccc1)Nc1c(F)cccc1F	none
